From PubChem BioAssay (NCI)
Compounds without any hit were thinned out: in the full panel of roughly 83,000, 20% have a hit.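 The test compound was applied at a single concentration to cells in 96-well plates for 48 hours, and percent growth was recorded.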 A number with no mark means an inactive call. Active and inactive are the calls of the source. The calls were made as follows: active = growth percent below 10; inactive = the rest.

What follows are compounds tested on RXF 393 renal (assay: NCI-60 one-dose screen, 48 h (100 = growth as untreated, 0 = no growth, -100 = all killed)). Details: 10 µM unless noted.

Compound | growth
C=CCn1c(SCC(=O)c2ccccc2)nnc1-c1c[nH]c2ccccc12 | 102%
Cc1cc(=O)oc2cc(OCCCOc3ccc(/C=C/C(=O)Nc4ccc(Cl)cc4)cc3)ccc12 | 44.9%
O=C(c1ccc(Cl)cc1)C1[C@H](c2ccc(Cl)cc2)[C@@H](c2ccccc2)NC12C(=O)Nc1ccc(Br)cc12 (some centres undefined) | 6.62% (active)
C[C@@H](Nc1c(C#N)cnc2ccc(-c3cnc(N)nc3)cc12)c1ccccc1 | -4.27% (active)
CCN1C(=S)N(CC)C2C1NN=C1SC(c3ccccc3)=CC(=O)N12 (centres undefined) | 89%
CC(C)(O)c1cncc(-c2ccc3ncnc(N4CCc5cc(F)c(Cl)cc54)c3c2)c1 | -17% (active)
CC(C)(C)Nc1nc2c(OCCc3ccccc3)cccn2c1-c1ccccc1Cl | -43.6% (active)
COc1ccc(/C=N/NC(=O)c2[nH]c3ccc(Br)cc3c2-c2ccccc2)s1 | 80.9%
OC1CCN(CCCOc2c3ccccc3nc3c2oc2ccc(Cl)cc23)CC1 | -10.8% (active)
Cc1sc2c(c1C)c(=O)nc1c(-c3nc(-c4ccc(F)cc4)no3)n[nH]n12 | 120%
CC(C)(C)Nc1nc2c(OCCc3ccccc3)cccn2c1-c1cccc(F)c1 | -43% (active)

What follows are compounds tested on SF-268 CNS in the same assay as above. Details: 10 µM unless noted.

Compound | growth
CCOC(=O)c1c(Nc2ccccc2)nn2c(N)c(C#N)c(-c3ccccc3)nc12 | 87.4%
COC(=O)c1ccc(NC(=S)N2CCc3ccc([N+](=O)[O-])cc3C2)cc1O | 103%
CCCC(=O)NC(c1cccc(N(C)C)c1)c1cc(C)c2cccnc2c1O (centres undefined) | 55.1%
COc1cc(/C=C/C(=O)c2cc(OC)c(OC)c(OC)c2)ccc1Oc1nc(NCCO)nc(N2CCOCC2)n1 | 9.81% (active)
CS(=O)(=O)c1ccc(-n2cc(/C=C/C(=O)c3ccc(NC(=O)CO[N+](=O)[O-])cc3)c(-c3ccc(Cl)cc3)n2)cc1 | 111%
Cc1cc2nc3c4cc(Cl)ccc4n(CC(=O)NCCN(C)C)c3nc2cc1C | 83%
Cc1cc2nc3c4cc(Cl)ccc4n(CC(=S)NCCN(C)C)c3nc2cc1C | 26.8%
NS(=O)(=O)c1ccc(Nc2nc(SCC(=O)c3ccc(Cl)cc3)nc3ccccc23)cc1 | 104%
Clc1ccc2oc3c(NCCCN4CCOCC4)c4ccccc4nc3c2c1 | 38.1%
Cc1ccc(/C=C/c2nn3c(-c4ccco4)nnc3s2)cc1C | 108%
N=C1CC(=O)NN1C(=O)CSc1nc2sc3c(c2c(=O)n1-c1ccc(Cl)cc1)CCCC3 | 99.7%
O=C(NNc1nc2cc(F)ccc2n2c(CN3CC4(COC4)C3)ccc12)c1cnccn1 | 22.8%
COc1cc2nc(-c3ccc(C)cc3)cc(OCCCNCC3CCCO3)c2cc1OC (centres undefined) | 79.7%
CS(=O)(=O)c1ccc(-c2nc3ccccn3c2C=Nc2ccc(Cl)cc2)cc1 | 75.4%
C#Cc1nc(C2=C(C)C(=O)/C(=N/OC(C)=O)C2)cs1 | 82.2%
CSCCC(C(=O)O)N1C(=O)/C(=C/c2ccc(O)c(O)c2)SC1=S (centres undefined) | 97.6%
CC(=NNc1ncnc2ccccc12)c1ccc(S(C)(=O)=O)cc1 | 108%
Nc1c(C(=O)c2ccc(Br)cc2)oc2nc(-c3cnccn3)cc(-c3cccs3)c12 | 104%
COc1cc(-c2nc3ccc(-c4nnc(SCC(=O)Nc5ccc(C(C)=O)cc5)o4)cc3[nH]2)cc(OC)c1OC | 111%
N#Cc1nc(-c2ccccc2)oc1S(N)(=O)=O | 110%
O=C(CN1C(=O)/C(=C/c2ccccc2)SC1=S)N1CCOCC1 | 102%
Nc1ncc(-c2ccc3ncnc(N4CCc5cc(F)c(Cl)cc54)c3c2)cc1CO | 8.31% (active)
Cc1ccc(C(=O)Nc2cccc(C(F)(F)F)c2)cc1Nc1nc(-c2cnccn2)nc2c1cnn2C | 81.8%
Clc1ccc2c(NCCCn3ccnc3)c3oc4ccc(Cl)cc4c3nc2c1 | 91.1%
CN(C)CCCNc1c2ccc(Cl)cc2nc2c1oc1ccc(Cl)cc12 | 43.8%
O=C(N/N=C/c1ccc[nH]1)c1[nH]c2ccc(Br)cc2c1-c1ccccc1 | 25.3%
C#Cc1nc(C2=C(C)/C(=N/OCc3ccccc3)CC2)cs1 | 0.651% (active)
N#Cc1ccc(C(=O)CSc2nc(Nc3ccc(S(N)(=O)=O)cc3)c3ccccc3n2)cc1 | 109%
